IDE exosite inh = insulin-degrading enzyme (human) exo-site inhibition. P14735. purified IDE, FL-6b probe fluorescence polarization; hits give low values. z-score at 20 µM. 6.3% of 17,000 active;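 active = z-score of -3 or lower, meaning strong loss of probe binding signal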;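 also: His-tagged human IDE residues 42-1019 made in E. coli with 30 nM FL-6b probe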
Target sequence (P14735 42-1019 limits assumed): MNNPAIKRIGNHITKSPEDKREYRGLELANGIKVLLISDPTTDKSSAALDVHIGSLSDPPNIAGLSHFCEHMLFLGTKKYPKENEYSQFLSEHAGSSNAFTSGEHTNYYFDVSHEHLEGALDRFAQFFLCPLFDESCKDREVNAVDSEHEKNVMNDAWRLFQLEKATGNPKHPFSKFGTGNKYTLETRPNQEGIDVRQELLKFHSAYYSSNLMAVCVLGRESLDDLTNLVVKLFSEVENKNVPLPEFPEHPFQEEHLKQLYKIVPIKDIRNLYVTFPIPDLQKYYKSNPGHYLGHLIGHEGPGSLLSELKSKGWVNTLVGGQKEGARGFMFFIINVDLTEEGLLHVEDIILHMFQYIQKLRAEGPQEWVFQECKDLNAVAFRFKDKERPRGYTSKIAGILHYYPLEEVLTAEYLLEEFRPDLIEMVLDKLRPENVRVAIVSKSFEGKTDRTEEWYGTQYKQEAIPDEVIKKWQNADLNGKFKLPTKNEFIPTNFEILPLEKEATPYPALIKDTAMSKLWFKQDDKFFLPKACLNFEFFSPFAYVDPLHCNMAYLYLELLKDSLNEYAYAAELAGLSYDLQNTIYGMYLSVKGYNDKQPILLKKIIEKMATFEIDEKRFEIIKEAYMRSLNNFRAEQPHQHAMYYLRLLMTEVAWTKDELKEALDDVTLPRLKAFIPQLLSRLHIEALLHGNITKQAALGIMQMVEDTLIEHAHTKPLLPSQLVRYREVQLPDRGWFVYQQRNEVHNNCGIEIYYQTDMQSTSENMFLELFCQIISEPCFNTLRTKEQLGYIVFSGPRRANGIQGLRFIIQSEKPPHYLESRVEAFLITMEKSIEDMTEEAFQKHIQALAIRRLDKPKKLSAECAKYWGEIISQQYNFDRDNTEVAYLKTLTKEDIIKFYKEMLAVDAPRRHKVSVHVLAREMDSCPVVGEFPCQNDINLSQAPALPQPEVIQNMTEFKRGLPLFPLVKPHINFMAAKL
* = called active by the depositor. The sample as a whole holds a higher share of hits than the screen did.

SMILES	IDE exosite inh
CC[C@@H]1C/C=C\C[C@H](C(C)C)NC(=O)CCC(=O)N1	-1.12
Cc1ccccc1S(=O)(=O)N1CCCCN2[C@H](C1)[C@@H](c1ccc(-c3cccnc3)cc1)[C@@H]2CO	-3.02*
O=C(NC[C@@H]1[C@@H](c2ccccc2)[C@@H](CO)N1Cc1ccccn1)C1CCCC1	-1.17
COc1ccccc1NC(=O)N1C[C@H](O)COC[C@H]2O[C@@H](CC(=O)NCCc3ccncc3)CC[C@@H]21	-0.102
O=C(c1ccncc1)N1CC2(C1)[C@H](c1ccccc1)[C@H](CO)N2CC1CC1	-1.03
C/C=C/c1ccc([C@H]2[C@@H](CO)N[C@@H]2CN(CC(C)C)C(=O)c2ccccn2)cc1	0.716
O=C(c1ccccn1)N1CC(=O)N2[C@H](C1)[C@H](c1ccc(C#CCc3ccccc3)cc1)[C@@H]2CO	0.0494
CN(C)C(=O)c1cccc(-c2ccc([C@@H]3[C@H](CO)N4C(=O)CN(C(=O)C5CCC5)C[C@@H]34)cc2)c1	0.251
N#C[C@H]1[C@H](c2ccccc2-c2cccc(F)c2)[C@@H](CO)N1C(=O)NC1CCCCC1	-1.33
COc1ccc(S(=O)(=O)N2CCCCN3[C@H](CO)[C@H](c4ccc(C#CC5CC5)cc4)[C@H]3C2)cc1	2.49
O=C(Nc1ccccc1)N1CC(=O)N2[C@H](C1)[C@@H](c1ccc(-c3ccc(F)cc3)cc1)[C@@H]2CO	-0.87
CN(C[C@H]1[C@@H](c2ccc(C3=CCCC3)cc2)[C@@H](CO)N1CCC(F)(F)F)S(C)(=O)=O	-0.767
Cn1cnc(S(=O)(=O)N2CCCCN3[C@H](CO)[C@H](c4ccc(C#CC5CCCC5)cc4)[C@H]3C2)c1	1.95
O=C(c1cccnc1)N1CC(=O)N2[C@@H](CO)[C@@H](c3ccc(-c4ccccc4F)cc3)[C@@H]2C1	0.484
C[C@@H]1CN([C@@H](C)CO)C(=O)c2cc(-c3ccc(F)cc3)cnc2O[C@H]1CN(C)S(C)(=O)=O	0.988
COc1ccc(NC(=O)N2CC(=O)N3[C@H](CO)[C@H](c4ccc(C5=CCCC5)cc4)[C@H]3C2)cc1	0.74
COc1ccc(-c2ccc([C@H]3[C@H]4CN(C(=O)C5CCC5)CC(=O)N4[C@H]3CO)cc2)cc1	-0.161
Cc1ccccc1-c1ccc([C@H]2[C@H](CO)N3CCCCN(C(=O)CN4CCOCC4)C[C@@H]23)cc1	-3.72*
N#C[C@H]1[C@@H](c2ccccc2-c2ccccc2)[C@@H](CO)N1C(=O)Cc1cccnc1	-0.319
COCCNC(=O)C[C@@H]1CC[C@@H]2[C@@H](COc3ccc(NS(=O)(=O)c4ccc(Cl)cc4)cc3C(=O)N2C)O1	-0.295
Cc1ccccc1-c1ccc([C@H]2[C@H](CO)N3CCCCN(C(=O)Nc4ccccc4)C[C@@H]23)cc1	-3.88*
COCC(=O)N1CC(=O)N2[C@H](C1)[C@H](c1ccc(C#CCc3ccccc3)cc1)[C@@H]2CO	1.21
COc1ccc(C#Cc2ccc([C@@H]3[C@H]4CN(C(=O)c5ccccc5)CC(=O)N4[C@H]3CO)cc2)cc1	2.08
O=C(NCc1ccccc1F)[C@H]1[C@H](CO)[C@H]2Cn3c(cccc3=O)[C@H]2N1CC1CCCC1	0.142
O=C(C1CC1)N1CC(=O)N2[C@H](CO)[C@H](c3ccc(C#CCc4ccccc4)cc3)[C@H]2C1	-0.859
SMILES	IDE exosite inh
CN1C(=O)c2cc(NC(=O)c3cccc(C(F)(F)F)c3)ccc2OC[C@H]2O[C@H](CC(=O)NCCN3CCCC3)CC[C@H]21	-0.71
CCN(C[C@@H]1[C@H](c2ccccc2)[C@H](CO)N1C(=O)COC)S(C)(=O)=O	-0.97
CCCC#Cc1ccc([C@H]2[C@H](CO)N3CCCCN(S(C)(=O)=O)C[C@@H]23)cc1	3.43
CCCNC(=O)Nc1ccc2c(c1)OC[C@H](C)N(S(C)(=O)=O)C[C@@H](C)[C@@H](OC)CN(C)C2=O	0.711
CN1c2ccc(-c3ccc(F)cc3)cc2[C@H]2[C@H](CCN2C(=O)Cc2cccnc2)[C@@H]1CO	1.49
O=C(Cc1cccnc1)N1CC(=O)N2[C@H](CO)[C@H](c3ccc(-c4cccc(F)c4)cc3)[C@@H]2C1	-0.914
COc1cccc(CN2CCCCN3[C@@H](CO)[C@@H](c4ccc(-c5ccccc5OC)cc4)[C@@H]3C2)c1	-1.52
CCC(=O)N1[C@H](CO)[C@@H](c2ccccc2)C12CN(C(=O)c1ccncc1)C2	1.2
O=C(NC1CCCCC1)N1[C@@H]2CNC[C@H]1C2c1ccc(-c2ccccc2F)cc1 (stereo partly specified)	-0.0845
COc1cccc(C#Cc2ccc([C@@H]3[C@@H](CO)N4C(=O)CN(C(=O)C5CC5)C[C@@H]34)cc2)c1	-1.04
Cc1ccccc1-c1ccc([C@@H]2[C@@H](CO)N3CCCCN(C(=O)Nc4ccccc4)C[C@@H]23)cc1	1.17
COc1ccccc1C#Cc1ccc([C@H]2[C@@H](CO)N3CCCCN(S(C)(=O)=O)C[C@@H]23)cc1	-10.4*
O=C(C1CC1)N1CCCCN2[C@@H](CO)[C@@H](c3ccc(-c4cccc(F)c4)cc3)[C@@H]2C1	-0.181
C/C=C/c1ccc([C@H]2[C@@H](CO)N(C(=O)C3CC3)[C@@H]2CN(CC)C(C)=O)cc1	0.626
CCS(=O)(=O)N1CCCCN2[C@H](CO)[C@@H](c3ccc(-c4ccccc4F)cc3)[C@H]2C1	1.94
CCS(=O)(=O)Nc1ccc2c(c1)C(=O)N(C)[C@@H]1CC[C@H](CC(=O)NCc3ccc(OC)cc3)O[C@H]1CO2	0.0604
CN(C)C(=O)c1ccc(-c2ccccc2[C@H]2[C@@H](C#N)N(C(=O)C3CC3)[C@@H]2CO)cc1	-1.96
CN1C(=O)c2cc(NC(=O)c3cnccn3)ccc2OC[C@@H]2O[C@@H](CC(=O)NCC3CCCCC3)CC[C@H]21	-0.0285
CN(C)C(=O)c1cccc(-c2ccc([C@@H]3[C@@H](CO)N4CCCCN(Cc5cccnc5)C[C@@H]34)cc2)c1	0.245
O=C(c1ccccc1)N1CC(=O)N2[C@H](CO)[C@@H](c3ccc(C#Cc4ccccc4)cc3)[C@H]2C1	3.05
COc1ccc(-c2ccc([C@@H]3[C@@H](CO)N4C(=O)CN(C(=O)c5ccc6c(c5)OCO6)C[C@H]34)cc2)cc1	0.305
CO[C@H](CN(C)S(=O)(=O)c1ccc(C)cc1)[C@H](C)CN(C(=O)Nc1ccccc1F)[C@H](C)CO	0.688
O=C(C1CC1)N1CC(=O)N2[C@H](CO)[C@H](c3ccc(-c4cccnc4)cc3)[C@@H]2C1	0.979
COc1cccc(-c2ccc([C@H]3[C@@H](CO)N4C(=O)CN(C(=O)C5CC5)C[C@@H]34)cc2)c1	-6.51*
Cc1ccc(-c2ccc([C@H]3[C@H](CO)N4C(=O)CN(C(=O)c5ccncc5)C[C@@H]34)cc2)cc1	-3.21*
O=C(NC1CCCCC1)N1CC(=O)N2[C@H](C1)[C@H](c1ccc(-c3cccc(F)c3)cc1)[C@@H]2CO	-6.25*
Cc1ccccc1-c1ccc([C@H]2[C@@H](CO)N3CCCCN(C(=O)Nc4ccc(F)cc4)C[C@H]23)cc1	-7.12*
CCC(=O)N1CCCCN2[C@H](CO)[C@H](c3ccc(C#CCOC)cc3)[C@@H]2C1	1.3
O=C(C[C@H]1CC[C@H]2[C@@H](COC[C@@H](O)CN2C(=O)Nc2ccc(Cl)cc2)O1)NCC1CCCCC1	0.458
N#C[C@@H]1[C@H](c2ccc(C3=CCCC3)cc2)[C@@H](CO)N1C(=O)C1CC1	5.16

Screening data as filed in PubChem.
